Measured values from PubChem BioAssay (NCI).
Compounds without any hit were thinned out: in the full panel of roughly 83,000, 20% have a hit.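 96-well plates, one dose, 48 hours. Percent growth reported; active if below 10.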 Activity calls are given as the source filed them.

Key:
Assay in all cases: NCI-60 one-dose screen, 48 h (100 = growth as untreated, 0 = no growth, -100 = all killed)
Details in all cases: 10 µM unless noted
BT-549 breast = system: BT-549 breast
MDA-MB-435 melanoma = system: MDA-MB-435 melanoma
SW-620 colon = system: SW-620 colon
MCF7 breast = system: MCF7 breast
HCT-116 colon = system: HCT-116 colon
HCC-2998 colon = system: HCC-2998 colon
KM12 colon = system: KM12 colon

Measured: growth

Cc1nn(-c2ccc(Cl)cc2)c2nc3c(nc12)c(=O)oc1ccccc13
inactive: BT-549 breast 89.8% | MDA-MB-435 melanoma 106% | SW-620 colon 104% | MCF7 breast 99.1% | HCT-116 colon 105% | HCC-2998 colon 98.2% | KM12 colon 112%

COc1ccc(-n2nnc(C(=O)O)c2-c2cc(OC)c(OC)c(OC)c2)cc1
inactive: BT-549 breast 101% | MDA-MB-435 melanoma 121% | SW-620 colon 104% | MCF7 breast 102% | HCT-116 colon 100% | HCC-2998 colon 99.1% | KM12 colon 105%

O=[P@@]1(c2ccccc2)O[C@H](COCc2ccccc2)[C@@H](OCc2ccccc2)[C@H](OCc2ccccc2)[C@H]1NCc1ccccc1
inactive: SW-620 colon 21.6% | HCC-2998 colon 38.8% | KM12 colon 15.3%
active: BT-549 breast 4.37% | MDA-MB-435 melanoma 9.72% | MCF7 breast 9.59% | HCT-116 colon 8.21%

CCCCOc1ccc(C(C)(C)c2ccc(OCCCC)cc2)cc1
inactive: BT-549 breast 106% | MDA-MB-435 melanoma 117% | SW-620 colon 112% | MCF7 breast 104% | HCT-116 colon 95.8% | HCC-2998 colon 105% | KM12 colon 120%

O=C(CCc1nnc2sc(-c3ccc(Cl)cc3Cl)nn12)c1nc2ccccc2[nH]1
active: BT-549 breast -28.2% | MDA-MB-435 melanoma -39.7% | SW-620 colon -34.3% | MCF7 breast -40.7% | HCT-116 colon -84.7% | HCC-2998 colon -90.3% | KM12 colon -27%

COc1ccc(-c2cncn2-c2ccc(-c3nc4cc(OC)c(OC)c(OC)c4s3)cc2)cc1N
inactive: BT-549 breast 31.5% | MDA-MB-435 melanoma 47.6% | SW-620 colon 63.6% | MCF7 breast 39.9% | HCT-116 colon 36.3% | HCC-2998 colon 80.5% | KM12 colon 51.8%

CN(C)c1ccc(/C=C(\C#N)c2nc3ccccc3c(=O)[nH]2)cc1
inactive: BT-549 breast 87.9% | MDA-MB-435 melanoma 86.7% | SW-620 colon 82.6% | MCF7 breast 73.5% | HCT-116 colon 76.9% | HCC-2998 colon 84.8% | KM12 colon 79.9%

COc1ccc2c(c1)C(=O)/C(=C/c1cccc(OCC(=O)c3ccccc3)c1)CC2
inactive: BT-549 breast 39.2% | MDA-MB-435 melanoma 41.1% | SW-620 colon 66% | MCF7 breast 48.7% | HCT-116 colon 72.1% | HCC-2998 colon 96.4% | KM12 colon 91.5%

CO[C@H]1/C=C/O[C@@]2(C)Oc3c(C)c(O)c4c(O)c(c(/C=N/N5CCN(C)CC5)c(O)c4c3C2=O)NC(=O)/C(C)=C\C=C\C(C)[C@H](O)[C@@H](C)[C@@H](O)[C@@H](C)[C@@H](OC(C)=O)[C@@H]1C (stereo partly specified)
inactive: BT-549 breast 99.2% | MDA-MB-435 melanoma 103% | SW-620 colon 107% | MCF7 breast 98.7% | HCT-116 colon 101% | HCC-2998 colon 99.5% | KM12 colon 100%

CN=C(NC)N/N=C(C)\C=N\NC(=NC)NC
inactive: BT-549 breast 110% | MDA-MB-435 melanoma 104% | SW-620 colon 99.5% | MCF7 breast 104% | HCT-116 colon 105% | HCC-2998 colon 110% | KM12 colon 104%

OCCOc1c(Cl)cc(Cl)cc1Cl
inactive: BT-549 breast 109% | MDA-MB-435 melanoma 103% | SW-620 colon 98.7% | MCF7 breast 89% | HCT-116 colon 109% | HCC-2998 colon 110% | KM12 colon 115%

O=C1Cc2cc(CCn3cncn3)c(Cl)cc2N1
inactive: BT-549 breast 68% | MDA-MB-435 melanoma 34.4% | SW-620 colon 54.2% | MCF7 breast 29% | HCT-116 colon 79% | HCC-2998 colon 75.1% | KM12 colon 36%

Cn1cc(-c2csc(-c3cn(C)c4ncccc34)n2)c2cc(Br)cnc21
inactive: BT-549 breast 95.2% | MDA-MB-435 melanoma 55.2% | SW-620 colon 89.4% | MCF7 breast 70.2% | HCT-116 colon 90.6% | HCC-2998 colon 98% | KM12 colon 83.1%

Cc1cc(C(C)(C)c2cc(C)c(O)c(CN(C)C)c2)cc(CN(C)C)c1O
inactive: BT-549 breast 84.5% | MDA-MB-435 melanoma 78.1% | SW-620 colon 92.7% | MCF7 breast 96.4% | HCT-116 colon 55.1% | HCC-2998 colon 82.1% | KM12 colon 101%

CCOc1nc(-c2ccccc2)cc2c(O)c(-c3nnco3)[nH]c(=O)c12
inactive: BT-549 breast 41.6% | MDA-MB-435 melanoma 63.8% | SW-620 colon 32.2% | MCF7 breast 23.3% | HCT-116 colon 39.7% | HCC-2998 colon 61.5% | KM12 colon 48.9%

CN(C)c1nc(N)nc(Cn2c(-c3nonc3N)nc3ccccc32)n1
active: MDA-MB-435 melanoma 7.85%
inactive: BT-549 breast 91.8% | SW-620 colon 52.4% | MCF7 breast 66.5% | HCT-116 colon 71.5% | HCC-2998 colon 82.7% | KM12 colon 55.4%

CCS(=O)(=O)OCCCl
inactive: BT-549 breast 89.6% | MDA-MB-435 melanoma 106% | SW-620 colon 108% | MCF7 breast 102% | HCT-116 colon 107% | KM12 colon 115%

Clc1cc(Cl)c(OCC#CI)cc1Cl
active: SW-620 colon -65.9% | MCF7 breast 9.27% | HCT-116 colon -71.6%
inactive: BT-549 breast 135% | MDA-MB-435 melanoma 55.5% | HCC-2998 colon 109% | KM12 colon 82.1%

Cc1c(C(N)=O)sc2ncn(Cc3ccccc3)c(=O)c12
inactive: BT-549 breast 62.6% | MDA-MB-435 melanoma 53.7% | SW-620 colon 103% | MCF7 breast 99.8% | HCT-116 colon 94.7% | KM12 colon 110%

O=C(/C=C/c1cc2ccccc2[nH]c1=O)c1ccc(O)cc1
inactive: BT-549 breast 28% | MDA-MB-435 melanoma 34.3% | MCF7 breast 14.7% | HCT-116 colon 12.9% | HCC-2998 colon 93.1%
active: SW-620 colon -10.8% | KM12 colon -8.87%

COc1cc(/C=C/C(=O)Nc2ccc3c(c2)/C(=C\c2cccn2C)C(=O)N3)cc(OC)c1OC
inactive: BT-549 breast 46.6% | MDA-MB-435 melanoma 59.9% | SW-620 colon 83.1% | HCT-116 colon 37.3% | KM12 colon 33.8%
active: MCF7 breast 1.79%

COc1cc(-c2cc(C(=O)Nc3nc4ccccc4s3)nc3cc(-c4ccccc4)nn23)cc(OC)c1OC
inactive: BT-549 breast 59.6% | MDA-MB-435 melanoma 31% | SW-620 colon 55.7% | MCF7 breast 72.9% | HCT-116 colon 57.8% | HCC-2998 colon 85.6% | KM12 colon 45.3%

c1ccc2cc(C[n+]3ccn(CCCCCCCn4cc[n+](Cc5ccc6ccccc6c5)c4)c3)ccc2c1
inactive: BT-549 breast 16.7% | MDA-MB-435 melanoma 32.7% | SW-620 colon 74.2% | MCF7 breast 35.1% | HCT-116 colon 32.7% | HCC-2998 colon 49.3% | KM12 colon 28.7%

CCC(c1ccccc1)c1noc(CCN(CC)CC)n1 (stereo unspecified)
inactive: BT-549 breast 84.6% | MDA-MB-435 melanoma 110% | SW-620 colon 120% | MCF7 breast 86.5% | HCT-116 colon 92% | HCC-2998 colon 106% | KM12 colon 105%

Cn1c(N)c(N=O)c(=O)[nH]c1=O
inactive: BT-549 breast 93.5% | MDA-MB-435 melanoma 108% | SW-620 colon 107% | MCF7 breast 106% | HCT-116 colon 104% | HCC-2998 colon 118% | KM12 colon 99%

COc1ccc(-c2csc(NC(=O)c3cc(O)c(O)c(O)c3)n2)cc1
inactive: BT-549 breast 66.9% | MDA-MB-435 melanoma 64.4% | SW-620 colon 56.8% | MCF7 breast 60.6% | HCT-116 colon 49.5% | KM12 colon 84.8%

c1cnc2n[nH]c(Nc3ncnc4c3sc3ncccc34)c2c1
inactive: BT-549 breast 106% | MDA-MB-435 melanoma 101% | SW-620 colon 101% | MCF7 breast 91.3% | HCT-116 colon 96.2% | HCC-2998 colon 108% | KM12 colon 103%

C=C(C)[C@@H]1C[C@H](O)Cc2cc(Cl)cc(Cl)c2N1
inactive: BT-549 breast 105% | MDA-MB-435 melanoma 105% | SW-620 colon 105% | MCF7 breast 103% | HCT-116 colon 99.5% | HCC-2998 colon 105% | KM12 colon 107%

Clc1ccc([C@@H]2C[C@@H]3Cc4cc(Br)c5ccccc5c4N2O3)c(Cl)c1
active: MDA-MB-435 melanoma 4.61%
inactive: BT-549 breast 97.7% | SW-620 colon 55.4% | MCF7 breast 34% | HCT-116 colon 76.6% | HCC-2998 colon 87% | KM12 colon 66.7%

O=C(/C(=N/O)S(=O)(=O)c1ccccc1)c1cccs1
inactive: BT-549 breast 103% | MDA-MB-435 melanoma 105% | SW-620 colon 117% | MCF7 breast 98% | HCT-116 colon 96.4% | HCC-2998 colon 93.2% | KM12 colon 107%

O=C1OCCCCCCCCCC#Cc2ccccc21
inactive: BT-549 breast 124% | MDA-MB-435 melanoma 104% | SW-620 colon 93.9% | MCF7 breast 164% | HCT-116 colon 70.4% | KM12 colon 136%

COc1cc(/C=C/C(=O)c2c(-c3ccc(Cl)cc3)nc3sc(C)nn23)cc(OC)c1OC
inactive: BT-549 breast 79.3% | MDA-MB-435 melanoma 73.9% | SW-620 colon 59.6% | MCF7 breast 38.1% | HCT-116 colon 50.2% | KM12 colon 73.6%

COc1ccc2nc(NC(=O)c3cc(-c4ccc(F)cc4)n4nc(-c5ccccc5)cc4n3)sc2c1
inactive: BT-549 breast 53.5% | MDA-MB-435 melanoma 96.2% | SW-620 colon 94.7% | MCF7 breast 86.8% | HCT-116 colon 61.5% | HCC-2998 colon 98.6% | KM12 colon 74.1%

COc1ccc(/C=C(\C#N)c2ccccc2)cc1
inactive: BT-549 breast 85.4% | MDA-MB-435 melanoma 12% | SW-620 colon 71.4% | MCF7 breast 103% | HCT-116 colon 85.4% | KM12 colon 49.2%

COc1ccc(-c2c3c(nn2-c2ccc(N)cc2)CCc2cnoc2-3)cc1OC
inactive: BT-549 breast 81.4% | MDA-MB-435 melanoma 94.8% | SW-620 colon 97.6% | MCF7 breast 94.1% | HCT-116 colon 84.4% | HCC-2998 colon 98.4% | KM12 colon 82.1%

O=C(/C=C/c1ccc(Cl)cc1)c1ccccc1
inactive: BT-549 breast 104% | MDA-MB-435 melanoma 97% | SW-620 colon 89.3% | MCF7 breast 24.1% | HCT-116 colon 54% | KM12 colon 77.1%

COc1ncc(-c2ccc3nccc(C#CCN4CCN(S(C)(=O)=O)CC4)c3c2)cc1NS(=O)(=O)c1ccc(F)cc1F
active: BT-549 breast -17.6% | MDA-MB-435 melanoma -23% | SW-620 colon 0.433% | MCF7 breast 6.88% | HCT-116 colon -10.4% | HCC-2998 colon -37% | KM12 colon -57.2%
